Pf Dd2 inh – inhibitors of Plasmodium falciparum Dd2 growth; Potency, µM (top dose mostly 28.9 µM), for inactives: at the top dose activity, negative = inhibition, usual class: inhibitors; 4.3% of 120,000 active; P. falciparum Dd2 growth, SYBR Green, 72 h; active = well fitted inhibition curve with a large enough effect;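 note: plate controls were DMSO vehicle for no effect and reference drug for full effect; nearly all actives have a fitted effect of over 65% in size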
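Infected erythrocytes (Dd2, 0.3% parasitemia, 2.5% hematocrit final) are added to compound in RPMI-1640/Albumax II medium, grown 72 h at 37C in low oxygen, then lysed with saponin/Triton-X containing SYBR Green and read by fluorescence.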
The depositor's hits bear a star; [ ] = remark or other dose. The sample as a whole holds a higher share of hits than the screen did. Potency is the fitted concentration of half-maximal effect.

What do the screens show for `COc1ccc(C2Cn3nnc(-c4nc(-c5ccc(C)cc5)no4)c3CO2)cc1` (centres undefined)?
Pf Dd2 inh: inactive

How did CCOc1ccc(C2Cn3nnc(-c4nc(-c5cccnc5)no4)c3CO2)cc1 (centres undefined) do in these assays?
Pf Dd2 inh: -5%

How did CC(=O)N1CCC2(CC1)CN(C(=O)c1ccc(Cl)cc1)CCO2 do in these assays?
Pf Dd2 inh: 4%

How did COc1ccccc1CN1CCc2nc(C(=O)Nc3cccc(C(F)(F)F)c3)oc2CC1 do in these assays?
Pf Dd2 inh: -7%

Results for c1cn(-c2ccc(Oc3nn[nH]n3)cc2)c(-c2cc3n(n2)CCNC3)n1 ?
Pf Dd2 inh: -13%

Results for CN(Cc1ccc(F)cc1)Cc1ccc(C(F)(F)F)cc1 ?
Pf Dd2 inh: -7%[44.1 µM]

How did CC1CCCN(C(=O)c2cc3ccc4cccnc4c3[nH]2)C1 (centres undefined) do in these assays?
Pf Dd2 inh: -13%

What do the screens show for `C#CCNC(=O)C1CN(c2cccc(OC)c2)C(=O)N1` (centres undefined)?
Pf Dd2 inh: -17%[44.1 µM]

How did CC1(C(=O)NCC2CCCO2)CCc2cnc(NCc3ccccc3)nc21 (centres undefined) do in these assays?
Pf Dd2 inh: -4%[44.1 µM]

Results for CC(=O)N1CCC2(CC1)CN(C(=O)NC(C)C)Cc1ccccc1O2 ?
Pf Dd2 inh: 9%

How did FC(F)(F)CN1C2CCC1CN(c1cc(Cl)ncn1)C2 do in these assays?
Pf Dd2 inh: 11%

What do the screens show for `COc1ccc(-c2ccc3nc(-c4ccc(SC)cc4)oc3c2)c(OC)c1OC`?
Pf Dd2 inh: inactive

Results for CCOC(=O)c1c(NC(=O)c2ccc(S(=O)(=O)N(CCOC)CCOC)cc2)sc2c1CC(C)(C)NC2(C)C ?
Pf Dd2 inh: 10µM*

How did Cc1ccc(CN2C(=O)NC3(CCCN(C(=O)c4ccc(F)c(Cl)c4)C3)C2=O)cc1 (centres undefined) do in these assays?
Pf Dd2 inh: 7.1µM*

What do the screens show for `Cc1cc(C)c([S+](=O)([O-])c2nnn3c2nc(NCc2ccncc2)c2ccccc23)c(C)c1`?
Pf Dd2 inh: 2.2µM*

What do the screens show for `COc1ccc(OCc2ccc(-c3nc(C#N)c(N4CCCCC4)o3)o2)cc1`?
Pf Dd2 inh: 9%

Results for COc1ccc(C(=O)N2CCC3(CC2)NC(=O)N(c2ccc(F)cc2)N3)cc1F ?
Pf Dd2 inh: -23%

How did COCc1nc(C2CC(=O)N(C3CCCCC3)C2)no1 (centres undefined) do in these assays?
Pf Dd2 inh: 13%

How did CC(=O)N1CCN(c2nc3c(C)ccc(Cl)c3s2)CC1 do in these assays?
Pf Dd2 inh: 28%

What do the screens show for `CC(C)(C)c1ccnc(N[C@H]2CO[C@H]3[C@@H]2OC[C@@H]3NC(=O)CCCC(=O)O)n1`?
Pf Dd2 inh: -11%[44.1 µM]

Results for COc1ccccc1C(=O)N1CCN(Cc2cc(=O)oc3cc(C)ccc23)CC1 ?
Pf Dd2 inh: -4%

Results for COc1ccccc1-c1[nH]nc2ncc(-c3ccccc3F)nc12 ?
Pf Dd2 inh: -22%[44.1 µM]

How did COc1ccc(-n2nc(C)c([C@@H]3C=C[C@@H](NC(=O)NC4CCCCC4)C3)c2C)cc1 do in these assays?
Pf Dd2 inh: 16µM*

How did COc1ccc(C(=O)N2CCN3C(=O)N(Cc4ccccc4)C[C@H]3C2)cc1 do in these assays?
Pf Dd2 inh: 0%[44.1 µM]

How did COc1ccc(C(=O)NC2CCN(c3cc(-c4ccc(Cl)cc4)[nH]n3)C2)c(OC)c1 (centres undefined) do in these assays?
Pf Dd2 inh: 5µM*

How did O=C1N(Cc2ccccc2F)CCOC12CCN(Cc1ccc(F)cc1F)CC2 do in these assays?
Pf Dd2 inh: 2.5µM*

Results for O=C(c1ccc2c(c1)OCO2)N1CC(c2noc(C3CCCN3CC3CC3)n2)C1 (centres undefined) ?
Pf Dd2 inh: 5µM*

What do the screens show for `Cc1cnc(C2CCOCC2)n1C1CCN(C(=O)Nc2ccc3c(c2)OCCO3)CC1`?
Pf Dd2 inh: 7.9µM*

Results for CC(C)CCNC(=O)c1cnc2n1CCN(Cc1ccc(C(C)C)cc1)CC2 ?
Pf Dd2 inh: -16%[44.1 µM]

How did CC1=C[C@@H](CNS(=O)(=O)c2ccccc2)[C@H](C(C)C)C[C@H]1Cc1nnc(-c2ccncc2)o1 do in these assays?
Pf Dd2 inh: -11%

How did CC(C)c1nnc(C2CN(C(=O)CC3CCCCC3)CC23CCOCC3)o1 (centres undefined) do in these assays?
Pf Dd2 inh: 7%

How did COc1ccc(C(=O)N[C@@H]2CCC[C@@H]2C(=O)NC2CCN(C)CC2)cc1 do in these assays?
Pf Dd2 inh: -17%

Results for CC(C)CCN1CCC2(CC1)CNc1ccccc1[S+](=O)([O-])N2 ?
Pf Dd2 inh: inactive

Results for Cc1ccc(-n2ncc(C(=O)NCc3ccccn3)c2C2CCN(C(=O)OC(C)(C)C)CC2)c(C)c1 ?
Pf Dd2 inh: inactive

How did O=C(CCc1nc(C2CC(=O)N(C3CCCCC3)C2)no1)c1ccc(Cl)cc1 (centres undefined) do in these assays?
Pf Dd2 inh: -8%

What do the screens show for `Cn1c(=O)oc2cc(S(=O)(=O)CCC(=O)NCCc3ccccc3)ccc21`?
Pf Dd2 inh: 5%

How did CC(=O)Nc1ccc(NC(=O)CC(C)n2ccc(C)n2)cc1 (centres undefined) do in these assays?
Pf Dd2 inh: -10%

What do the screens show for `Cc1ccc(Cn2c(C3CCN(C(=O)c4cccc(Cl)c4)CC3)n[nH]c2=O)cc1`?
Pf Dd2 inh: 0%

What do the screens show for `Cc1ccc(NC(=O)CN2C(=O)CCSc3ccccc32)c(C)c1`?
Pf Dd2 inh: 25%

How did O=C(Cn1cccc1-c1nc(-c2ccc3c(c2)OCO3)no1)Nc1ccccc1 do in these assays?
Pf Dd2 inh: 2.8µM*

How did Cc1ccc(NC(=O)Cn2c(=O)n(-c3ccccc3)c(=O)c3ccc(C(=O)NCc4ccc5c(c4)OCO5)cc32)cc1 do in these assays?
Pf Dd2 inh: -8%

How did O=C(c1ccc(Cl)cc1)N1CC[C@H]2COC(=O)N2c2cc(F)ccc2C1 do in these assays?
Pf Dd2 inh: -9%[44.1 µM]

Results for COCCC1(C(=O)O)CCN(c2ccnc3c(C(F)(F)F)cccc23)CC1 ?
Pf Dd2 inh: -13%

Results for O=C(NC1CCCN(C(=O)C2CC2)C1)c1cccc(Cn2cccn2)c1 (centres undefined) ?
Pf Dd2 inh: 2%

Results for CC1=C[C@@H](CN2CCC(C(N)=O)CC2)[C@H](C(C)C)C[C@H]1Cc1nnc(-c2cccnc2)o1 ?
Pf Dd2 inh: inactive

How did Cc1noc(C)c1-c1cc2cc(CNC3CC3)oc2c(NC2CCN(C)CC2)n1 do in these assays?
Pf Dd2 inh: -14%[44.1 µM]

Results for O=C(Cn1cccc1-c1nc(-c2ccc3c(c2)OCO3)no1)Nc1ccc(Cl)cc1 ?
Pf Dd2 inh: 2µM*

How did CCCCNC(=O)C1c2ccccc2C(=O)N(Cc2ccccc2)C12CCCC2 (centres undefined) do in these assays?
Pf Dd2 inh: -6%

How did Cn1c(C(=O)NCc2ccoc2)nc2nc(-c3ccccc3)c(Cl)cc21 do in these assays?
Pf Dd2 inh: -5%[44.1 µM]

How did O=C(COc1ccccc1)Nc1nnc(S(=O)(=O)Nc2ccccc2)s1 do in these assays?
Pf Dd2 inh: -6%

Results for CCc1ccccc1N(C)C(=O)C1CCCN(c2ncnc3c2nc2n3CCCCC2)C1 (centres undefined) ?
Pf Dd2 inh: 7.9µM*

Results for Cc1cccc(NC(=O)c2c(C)cc(C)nc2SCC(=O)c2ccccc2)c1 ?
Pf Dd2 inh: 39%[0.594 µM]

Results for CN1C(=O)c2cccn2CC1C(=O)N1CC=C(c2ccccc2)CC1 (centres undefined) ?
Pf Dd2 inh: -15%

How did O=C(NCc1ccccc1)N1CC[C@H](c2nc3ccc(F)cc3[nH]2)C1 do in these assays?
Pf Dd2 inh: inactive

How did Cc1ccc(CCNC(=O)c2ccc3c(Cl)c4c(nc3c2)CCCC4)cc1 do in these assays?
Pf Dd2 inh: -4%

Results for CCOCCn1cnc(-c2ccccc2)c1-c1ccccc1OCC(N)=O ?
Pf Dd2 inh: -16%

Screening data (PubChem)
